In PubChem BioAssay (NCATS):
Records with an inconclusive call do not appear. Values without a mark were called inactive. The call rests on the fitted dose curve; in most records, active means well fitted activation curve with a large enough effect; inconclusive means small, poorly fitted or top-dose-only effect, or effect the other way; inactive means flat fitted curve, though single readings scatter.

Experiment: qHTS Assay for Identification of Small Molecule Agonists for Thrombopoietin (TPO) Signaling Pathway (AID 917)
Details: TPO signaling pathway reporter cells, agonist qHTS, stimulated with TPO at its EC50; series mostly up to 38.5 µM; activity, positive = activation: at the top concentration
Method in brief: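 We measured Glycoprotein IIb promoter–luciferase output in IL-3-starved Ba/F3 murine cells expressing the human TPO receptor after 24 hrs at 37 C with compounds and 26 pM TPO.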
On the % scale 0 is the no-effect control and ±100 the full control effect.

Row | SMILES | activity, positive = activation
1 | O=c1[nH]c2cc(Cl)ccc2c(O)c1-c1ccc(Oc2ccccc2)cc1 | -6.13%
2 | O=C(O)Cc1c[nH]c2ccc(O)cc12 | -22%
3 | CCCn1c(=O)c2[nH]c(-c3ccc(S(=O)(=O)O)cc3)nc2n(CCC)c1=O | -25.9%
4 | O=S(=O)(c1cccc2c(Cl)cccc12)N1CCCNCC1 | 6.8%
5 | Cc1ccc([N+](=O)[O-])cc1S(=O)(=O)N(C)C | 10.4%
6 | Cc1cc2c(cc1Cl)N(C(=O)Nc1ccnc3ccccc13)CC2 | -9.08%
7 | Nc1nc2[nH]c(=O)cnc2c(=O)[nH]1 | -2.02%
8 | COc1cc(CNC(=O)CCCCCCC(C)C)ccc1O | -14.8%
9 | COc1ccc2c(c1)c(CC(=O)O)c(C)n2C(=O)c1ccccc1 | 2.83%
10 | COc1ccccc1N1CCN(CCN(C(=O)c2ccc(F)cc2)c2ccccn2)CC1 | -15.7%
11 | O=c1[nH]c2ccccc2c2ccccc12 | 3.9%
12 | CCCOC(=O)c1c(-c2ccccc2)nc(CC)c(C(=O)SCC)c1CCC | -8.13%
13 | CCCc1c(OCCCOc2ccc(OCC(=O)O)cc2)ccc(C(C)=O)c1O | -18.6%
